In the library only some 18% were active in any assay of this set; here they are far more common.
DT40 TDP1 no CPT: qHTS for Inhibitors of human tyrosyl-DNA phosphodiesterase 1 (TDP1): qHTS in cells in absence of CPT; DT40 Tdp1-/- hTDP1 cells, no CPT, ATP luminescence, 48 h; Potency, µM (doses to about 46.2 µM), without a hit: top-dose activity change, negative = growth inhibition, usual class: inhibitors; hit rate 15% among 420,000; AID 686978, 2013; note: potency is the fitted concentration of half-maximal effect; % is set by controls: 0 for no effect and ±100 for the full control effect; nearly all actives have a fitted effect of over 55% in size
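Compound effects on proliferation are scored in DT40 Tdp1-/-;hTDP1 cells in the absence of CPT. ATP levels (CellTiter-Glo luminescence) are recorded after a ≥48 hr, 37 °C incubation.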
HepG2 tox: HepG2 cytotoxicity, counter-screen for TGF-b inhibitors. HepG2 CAGA-GFP viability, ATP luminescence, 18 h. Potency, µM (series often up to 46.1 µM), without a hit: at the highest dose activity change, negative = cytotoxicity, hits mostly cytotoxic. hit rate 0.76% among 410,000; note: potency is the fitted concentration of half-maximal effect
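CellTiter-Glo luminescence gave cytotoxicity after 18 hours at 37 degrees C. The cells were HepG2 CAGA-GFP in 1% FBS DMEM, stimulated with 500 pg/mL TGF-beta after compound addition. %Activity was normalised to no-cell wells (complete cell-killing) and DMSO (no toxicity), and curves were fitted and classified.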
DT40 TDP1 CPT: DT40-hTDP1 cell growth loss with CPT. chicken DT40 Tdp1-/-;hTDP1 cells + 20 nM CPT, ATP luminescence, 48 h. Potency, µM (series often up to 46.2 µM), inactives show top-dose activity change, negative = growth inhibition, usual class: inhibitors. hit rate 12% among 420,000. AID 686979; note: potency is the fitted concentration of half-maximal effect; % is set by controls: 0 for no effect and ±100 for the full control effect; nearly all actives have a fitted effect of over 55% in size
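Chicken DT40 Tdp1-/- cells stably complemented with human TDP1 were seeded at 400 cells/well in medium containing 20 nM camptothecin, exposed to pin-transferred compounds, and grown at 37 °C for at least 48 hr. Viability was read as ATP luminescence.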
IL-1B inflam inh: inhibitors of inflammasome signaling (IL-1 beta secretion) | hit rate 4.7% among 360,000 | activity change, % at 57.5 µM | AID 743279 | THP-1 LPS/ATP IL-1B secretion, AlphaLISA, 16 h; stronger effect = lower value; in the data active = activity change below about -50%; inconclusive = mostly about -30% to -49%; note: % is set by controls: 0 for no effect and ±100 for the full control effect
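Secreted IL-1B measured by AlphaLISA bead assay after 16 h compound exposure of THP-1 cells; compounds (final up to 57.5 uM) added 1 h before LPS (250 ng/mL) and ATP (1.25 mM) stimulation; lower signal means less secretion.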
TGFb SMAD3 inh: inhibitors of TGF-b signaling | hit rate 1.2% among 410,000 | HepG2 CAGA-GFP TGF-b/SMAD3 reporter, GFP fluorescence, 18 h; TGF-beta stimulated, 500 pg/mL final | Potency, µM (series often up to 46.1 µM), for the others: top-dose activity, negative = inhibition, hits mostly inhibitors | AID 588855; note: potency is the fitted concentration of half-maximal effect; % is set by controls: 0 for no effect and ±100 for the full control effect; nearly all actives have a fitted effect of over 65% in size
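GFP signal (ex488/em500-530) from TGF-beta-stimulated HEPG2 CAGA-GFP cells, 500 pg/mL final, 18 h at 37 degrees C in DMEM plus 1% FBS, normalized to unstimulated and DMSO-stimulated controls.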
TDP1 block: TDP1 (human) enzyme inhibition | Q9NUW8 | recombinant TDP1, AlphaScreen DNA substrate cleavage | Potency, µM (series often up to 130 µM), inactives show at the top dose activity change, negative = inhibition, hits mostly inhibitors | hit rate 0.28% among 350,000 | AID 485290; note: potency is the fitted concentration of half-maximal effect; % is set by controls: 0 for no effect and ±100 for the full control effect; nearly all actives have a fitted effect of over 40% in size
Target sequence (Q9NUW8 whole entry, looked up): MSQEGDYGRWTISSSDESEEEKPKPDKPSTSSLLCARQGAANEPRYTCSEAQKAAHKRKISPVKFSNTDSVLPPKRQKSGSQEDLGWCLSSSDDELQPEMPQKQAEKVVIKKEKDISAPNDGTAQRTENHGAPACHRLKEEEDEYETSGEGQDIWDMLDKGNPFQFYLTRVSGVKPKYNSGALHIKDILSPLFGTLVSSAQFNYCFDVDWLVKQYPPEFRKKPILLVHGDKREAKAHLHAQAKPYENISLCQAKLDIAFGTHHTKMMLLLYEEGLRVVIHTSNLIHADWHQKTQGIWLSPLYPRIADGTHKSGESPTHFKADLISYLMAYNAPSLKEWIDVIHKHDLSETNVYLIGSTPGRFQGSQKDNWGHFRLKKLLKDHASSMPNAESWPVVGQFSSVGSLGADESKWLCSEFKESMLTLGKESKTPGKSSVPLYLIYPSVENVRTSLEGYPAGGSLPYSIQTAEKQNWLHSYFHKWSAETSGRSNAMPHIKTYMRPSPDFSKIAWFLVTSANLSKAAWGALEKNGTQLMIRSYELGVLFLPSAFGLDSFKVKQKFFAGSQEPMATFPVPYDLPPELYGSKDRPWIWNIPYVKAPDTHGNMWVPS
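Steps: enzyme plus compound, 15 min RT; add biotin/phosphotyrosine-FITC oligonucleotide (15 nM final), react 5 min; add donor/acceptor beads (10 ug/ml final), 10 min; read AlphaScreen. Tdp1 at 1 nM final.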
The depositor's hits bear a star; ? = inconclusive; nt = not tested or not shown; [ ] = remark or other dose. Unless noted, calls come from the whole dose curve; as a rule, active = well fitted curve in the direction sought with a large enough effect; inconclusive = small, poorly fitted or top-dose-only effect, or another doubt; inactive = no such curve, though single readings can be large; an effect the other way counts as inactive or inconclusive.

SMILES | DT40 TDP1 no CPT | HepG2 tox | DT40 TDP1 CPT | IL-1B inflam inh | TGFb SMAD3 inh | TDP1 block
CCN1C[C@]2(C)CC[C@H](O)[C@@]34[C@@H]5C[C@@H]6[C@@H](OC)C[C@@](O)(C5[C@H]6O)[C@@H](C[C@@H]23)[C@@H]14 | nt | nt | nt | nt | nt | 1%
O=C(NN=Cc1ccc(O)c(O)c1)c1ccccc1 | 23µM* | -1% | 23µM* | 0 | -2% | nt
O=C(c1cc(-c2ccccc2)nc2ccccc12)N1CCC2(CC1)OCCO2 | ? | -4% | ? | -3 | -16% | 2%
CN(C)C(=S)SC(=S)N(C)C | 0.84µM* | nt | 0.84µM* | nt | nt | 4%
CCc1ccc(Nc2nc3c(S(=O)(=O)c4ccc(C)cc4)nnn3c3ccsc23)cc1 | 3.7µM* | -23% | 3.7µM* | nt | -2% | 3%
COC[C@H]1OC(=O)c2coc3c2[C@@]1(C)C1=C(C3=O)C2CCC(=O)[C@@]2(C)C[C@H]1OC(C)=O (stereo partly specified) | 0.63µM* | nt | 1µM* | nt | nt | 12%[56.1 µM]
CC(Cc1ccc(OCC(=O)O)cc1)NCC(O)c1cccc(Cl)c1 (stereo unspecified) | -12% | nt | -4% | nt | nt | -11%[56.1 µM]
CCCCn1c(=O)c(C(=O)Nc2ccccn2)c(O)c2ccccc21 | 4.1µM* | 2% | 3.3µM* | 37 | 18% | nt
CCCCc1nn2c(=O)cc(COC(=O)Cc3ccccc3)nc2s1 | 0% | -2% | -22% | nt | ? | 12%
CSCC[C@H](NC(=O)[C@H](CC(C)C)NC(=O)[C@@H](Cc1cnc[nH]1)NC(=O)[C@H](Cc1ccccc1)NC(=O)[C@@H](Cc1ccccc1)NC(=O)[C@@H](N)Cc1ccc(O)cc1)C(N)=O | nt | nt | nt | nt | nt | 10%
CC=C(C)C(=O)O[C@H]1C(C)=C2[C@@H]3OC(=O)[C@@](C)(O)[C@@]3(O)[C@@H](OC(=O)CCC)C[C@](C)(OC(C)=O)[C@@H]2[C@@H]1OC(=O)CCCCCCC | 0.12µM* | nt | 0.21µM* | nt | nt | 13%
CN1CCC23CCCC[C@H]2C1Cc1ccc(O)cc13 (stereo partly specified) | nt | nt | nt | nt | nt | 10%[56.1 µM]
c1ccc(C[C@@H](c2ccccc2)N2CCCCC2)cc1 | ? | nt | ? | nt | nt | 14%[56.1 µM]
C=C1C([C@@]2(C)C(OC(C)=O)CC(=O)O[C@@](C)(COC(C)=O)C2CC(=O)OC)C(OC=O)C(OC(=O)C(OC(C)=O)C(C)CC)[C@]2(C)C(c3ccoc3)CC(=O)C12O (stereo partly specified) | -10% | nt | -4% | nt | nt | 9%
CN(C)C(=O)Oc1ccc2c(c1)O/C(=C\c1cccc(Cl)c1)C2=O | -23% | 6% | 11% | -61* | -1% | nt
NC[C@H](CP(=O)(O)O)c1ccc(Cl)cc1 | 1% | nt | 19% | nt | nt | 11%[56.1 µM]
CCOC(=O)[C@]12Cc3cc(C)ccc3[C@H]1N(C)C(=O)c1ccccc12 | 16µM* | nt | 16µM* | -13 | nt | nt
CCN(CC)CCOC(=O)C(C)(c1ccccc1)c1ccccc1 | ? | nt | ? | nt | nt | 1%
COc1ccc(-c2nc(CSCC(=O)N3CCN(c4ccc(F)cc4)CC3)c(C)o2)cc1 | 8.2µM* | -4% | 13µM* | nt | -41% | 10%
C=C(C)[C@@H]1CC[C@]2(C(=O)O)CC[C@]3(C)C(CCC4[C@@]5(C)CC[C@H](O)C(C)(C)C5CC[C@]43C)C12 (stereo partly specified) | 7.3µM* | 4% | 6.5µM* | 41 | 8% | nt
Cc1cc(SCc2sc(-c3ccc(C(F)(F)F)c(F)c3)nc2C)ccc1OCC(=O)O | nt | nt | nt | nt | nt | 10%
CCCCCC[C@H]1C(=O)O[C@H](C)[C@H](NC(=O)c2cccc(NC=O)c2O)C(=O)O[C@@H](C)[C@@H]1OC(=O)CC(C)C | 0.019µM* | nt | 0.017µM* | nt | nt | 21%[56.1 µM]
COc1ccc(OCC(=O)N2CCN(Cc3c[nH]c4ccccc34)CC2)cc1 | 3.7µM* | -1% | 1.6µM* | -9 | -53% | -2%
NS(=O)(=O)c1ccc(CCNc2ccn3nc(-c4cccc(C(F)(F)F)c4)cc3n2)cc1 | ? | -20% | ? | -20 | -21% | nt
COC[C@H]1OC(=O)c2coc3c2[C@@]1(C)C1=C(C3=O)[C@H]2CCC(=O)[C@@]2(C)C[C@H]1OC(C)=O | ? | nt | 9.4µM* | nt | nt | 13%[56.1 µM]
SMILES | DT40 TDP1 no CPT | HepG2 tox | DT40 TDP1 CPT | IL-1B inflam inh | TGFb SMAD3 inh | TDP1 block
COc1ccc(NC(=O)N2CC3(CCN(C(=O)Oc4ccccc4)CC3)C2)cc1 | -30% | nt | -7% | nt | nt | nt
NCC[C@H](O)C(=O)N[C@H]1C[C@@H](N)[C@@H](O[C@H]2O[C@@H](CN)[C@@H](O)[C@@H](O)[C@@H]2N)[C@@H](O[C@H]2O[C@@H](CO)[C@@H](O)[C@@H]2O)[C@@H]1O | nt | nt | nt | nt | nt | 7%[21 µM]
CCOc1ccc(N2C(=O)/C(=C\c3cccs3)C(=O)NC2=S)cc1 | ? | -33% | ? | -99* | ? | 4%
O=C(Nc1ccc(F)cc1)N1Cc2ccccc2-n2nncc2C1 | -2% | -12% | -2% | -2 | -2% | nt
CC(NC1CCCCC1)C(O)C12CC3CC(CC(C3)C1)C2 (stereo unspecified) | 16µM* | -19% | 18µM* | -55* | 0% | 5%
O=C(COc1ccccc1)N1CCN(Cc2c[nH]c3ccccc23)CC1 | 8.2µM* | -8% | 3.7µM* | 8 | ? | -6%
C[C@]1(O)CCC2C3CC[C@H]4C[C@@H](OC(=O)[C@@H](N)CCCCN)CC[C@]4(C)C3CC[C@@]21C (stereo partly specified) | 26µM* | -36% | ? | -8 | -3% | nt
CC[C@H](C)C(=O)O[C@H]1C[C@H](O)C=C2C=C[C@H](C)[C@H](CC[C@@H](O)C[C@@H](O)CC(=O)O)[C@H]21 | -27% | nt | ? | nt | nt | 5%
O=C(Cc1ccc(Cl)c(Cl)c1)N1CCCC[C@H]1CN1CCCC1 | 27µM* | nt | 27µM* | nt | nt | 12%[56.1 µM]
NC(=O)c1ccc(N)nc1 | 4.1µM* | -51% | 5.8µM* | 8 | -18% | 2%
CCCN(CCC)C(=O)C(CCC(=O)OCCCN1CCN(CCOC(=O)Cc2c(C)n(C(=O)c3ccc(Cl)cc3)c3ccc(OC)cc23)CC1)NC(=O)c1ccccc1 (stereo unspecified) | 11µM* | nt | 13µM* | nt | nt | nt
CCC(NC(=O)OC(C)(C)C)C(=O)Oc1cc(C)cc2oc(=O)c3c(c12)CCC3 (stereo unspecified) | 12µM* | -3% | 21µM* | 26 | -17% | 2%
CCC(C)NC(=O)c1c(N)n(Cc2ccc3c(c2)OCO3)c2nc3ccccc3nc12 (stereo unspecified) | 26µM* | -11% | ? | ? | -27% | nt
N[C@H](CCP(=O)(O)O)C(=O)O | 6% | nt | 2% | nt | nt | -14%[56.1 µM]
